The record followed here is PubChem BioAssay (NCATS).

Records with an inconclusive call do not appear. Values without a mark were called inactive. Activity calls are given as the source filed them. The call rests on the fitted dose curve; in most records, active means well fitted inhibition curve with a large enough effect; inconclusive means small, poorly fitted or top-dose-only effect; inactive means flat fitted curve, though single readings scatter.
Potency means the concentration at half of the fitted maximal effect.

For the assay, the system named is ATS95. The assay is described as follows: qHTS profiling for inhibitors of Plasmodium falciparum proliferation (AID 504749). Further: nearly all actives have a fitted effect of over 60% in size.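 On activity, negative = inhibition: 0% = DMSO vehicle and full inhibition = artemisinin control.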 Particulars: P. falciparum in erythrocytes, SYBR Green DNA, 72 h; series mostly up to 12.8 µM; activity, negative = inhibition: at the top concentration. Put shortly: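 Quantitative HTS: compounds pinned into medium, infected erythrocytes added (0.3% parasitemia, 2.5% hematocrit), 72 h culture at 37 C under 5% CO2. Saponin/Triton lysis with SYBR Green I, overnight RT, then fluorescence read.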
As for `CCO[C@H]1O[C@@H]([C@H](COCc2ccccc2)OCc2ccccc2)[C@@H](OCc2ccccc2)[C@H]1O`, the “activity, negative = inhibition” value is -10.5%.

Regarding `COc1cc(N[C@@H](C)CCCN)c2ncccc2c1`, the Potency was 3.16 µM (active).

With `C=Cc1c(C)c2cc3nc(cc4[nH]c(cc5nc(cc1[nH]2)C(C)=C5CCC(=O)O)c(CCC(=O)OC)c4C)[C@@]1(C)C3=CC=C(C(=O)OC)[C@H]1C(=O)OC` (tested in a mixture with another compound), the Potency is 7.94 µM (active).

`O=C(OC[C@@H](O)CO)c1ccccc1Nc1ccnc2cc(Cl)ccc12`: the “activity, negative = inhibition” value is -4.22%.

Take `CO[C@]1(NC(=O)[C@H](C(=O)O)c2ccc(O)cc2)C(=O)N2C(C(=O)O)=C(CSc3nnnn3C)CO[C@H]21`: the “activity, negative = inhibition” value is 3.88%.

With `COc1ccc2c(c1)N(C[C@@H](C)CN(C)C)c1ccccc1S2`, the “activity, negative = inhibition” value is -10.4%.

On to `CCC(=O)[C@@]1(C)[C@H](C)C[C@@H]2[C@@H]3CCC4=CC(=O)C=C[C@@]4(C)[C@H]3[C@H](O)C[C@]21C`, for which the “activity, negative = inhibition” value is 4.82%.

For `CCC(C)(C)C(=O)O[C@@H]1C[C@H](C)C=C2C=C[C@H](C)[C@@H](CC[C@H]3C[C@@H](O)CC(=O)O3)[C@H]21`, the “activity, negative = inhibition” value was -15.7%.

Consider `CC=C(/C(=C/C)c1ccc(O)cc1)c1ccc(O)cc1`, for which the “activity, negative = inhibition” value was -3.19%.

As for `CC1(C)S[C@@H]2[C@H](NC(=O)[C@@H](N)c3ccccc3)C(=O)N2[C@H]1C(=O)O[C@H]1OC(=O)c2ccccc21`, the “activity, negative = inhibition” value was 3.86%.
